# From PubChem BioAssay AID1159580 (chemical genetic matrix, 2015)
# Out of some 5,500 compounds screened, about 2,000 (36%) were called active. Another 18% or so got no clear call; they are omitted. The list shows a part of the results. A number with no mark means an inactive call. Cut-off read from the data, not from the text of the source: active = normalized growth mostly below about 0.91 (no sharp cut-off); inconclusive = no clear call, values can overlap the other calls; inactive = mostly above about 0.92.
# Test: chemical genetic growth profiling, strain panel (AID 1159580);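 note: tested at 20 µM; growth read once vehicle control cultures reached saturation at 30 °C; 1 = growth at the plate median or of vehicle wells; lower values mean less growth of the strain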
# Details: S. cerevisiae deletion strains, growth OD
smiles,measurement,setting,value
Cc1cccc(NC(=S)N/N=C\c2ccc(F)cc2)c1,normalized growth,"locus YAR019C, strain CDC15, hits give low values",0.96
same,normalized growth,"locus YBL105C, strain PKC1, hits give low values",0.966
same,normalized growth,"locus YBR135W, strain CKS1, hits give low values",0.966
same,normalized growth,"locus YBR136W, strain MEC1, hits give low values",0.965
same,normalized growth,"locus YBR160W, strain CDC28, hits give low values",0.958
same,normalized growth,"locus YDL017W, strain CDC7, hits give low values",0.958
same,normalized growth,"locus YDL028C, strain MPS1, hits give low values",0.958
same,normalized growth,"locus YDL101C, strain DUN1, hits give low values",0.967
same,normalized growth,"locus YDL108W, strain KIN28, hits give low values",0.962
same,normalized growth,"locus YDL132W, strain cdc53, hits give low values",0.934
same,normalized growth,"locus YDL214C, strain PRR2, hits give low values",0.867
same,normalized growth,"locus YDR052C, strain DBF4, hits give low values",0.956
same,normalized growth,"locus YDR054C, strain cdc34, hits give low values",0.938
same,normalized growth,"locus YDR226W, strain ADK1, hits give low values",0.952
same,normalized growth,"locus YDR477W, strain SNF1, hits give low values",0.835
same,normalized growth,"locus YER123W, strain YCK3, hits give low values",0.806
same,normalized growth,"locus YER133W, strain GLC7, hits give low values",0.847
same,normalized growth,"locus YFL009W, strain cdc4, hits give low values",0.953
same,normalized growth,"locus YFL029C, strain CAK1, hits give low values",0.954
same,normalized growth,"locus YFR003C, strain YPI1, hits give low values",0.972
same,normalized growth,"locus YFR019W, strain FAB1, hits give low values",0.919
same,normalized growth,"locus YFR028C, strain CDC14, hits give low values",0.954
same,normalized growth,"locus YGR040W, strain KSS1, hits give low values",0.824
same,normalized growth,"locus YGR052W, strain FMP48, hits give low values",0.871
same,normalized growth,"locus YGR092W, strain DBF2, hits give low values",0.691
same,normalized growth,"locus YHR030C, strain SLT2, hits give low values",0.821 (active)
same,normalized growth,"locus YHR079C, strain IRE1, hits give low values",0.762
same,normalized growth,"locus YHR082C, strain KSP1, hits give low values",0.825
same,normalized growth,"locus YHR205W, strain SCH9, hits give low values",0.874
same,normalized growth,"locus YIL147C, strain SLN1, hits give low values",0.963
same,normalized growth,"locus YJL095W, strain BCK1, hits give low values",0.834
same,normalized growth,"locus YJL128C, strain PBS2, hits give low values",0.98
same,normalized growth,"locus YJL157C, strain FAR1, hits give low values",0.876
same,normalized growth,"locus YJR016C, strain ILV3, hits give low values",0.961
same,normalized growth,"locus YJR066W, strain TOR1 (second series), hits give low values",0.601 (active)
same,normalized growth,"locus YJR066W, strain TOR1, hits give low values",0.773
same,normalized growth,"locus YKL048C, strain ELM1, hits give low values",0.919
same,normalized growth,"locus YKL067W, strain YNK1, hits give low values",0.9
same,normalized growth,"locus YKL101W, strain HSL1, hits give low values",0.884
same,normalized growth,"locus YKL193C, strain SDS22, hits give low values",0.961
same,normalized growth,"locus YKL203C, strain TOR2, hits give low values",0.844
same,normalized growth,"locus YLR113W, strain HOG1, hits give low values",0.847 (active)
same,normalized growth,"locus YLR133W, strain CKI1, hits give low values",0.847
same,normalized growth,"locus YLR403W, strain SFP1, hits give low values",0.789
same,normalized growth,"locus YML070W, strain DAK1, hits give low values",0.88
same,normalized growth,"locus YMR001C, strain CDC5, hits give low values",0.965
same,normalized growth,"locus YMR205C, strain PFK2 (second series), hits give low values",0.879
same,normalized growth,"locus YMR277W, strain FCP1, hits give low values",0.958
same,normalized growth,"locus YNL006W, strain LST8, hits give low values",0.967
same,normalized growth,"locus YNL020C, strain ARK1, hits give low values",0.853
same,normalized growth,"locus YNL161W, strain CBK1, hits give low values",0.969
same,normalized growth,"locus YNL183C, strain NPR1, hits give low values",0.749
same,normalized growth,"locus YNL207W, strain RIO2, hits give low values",0.946
same,normalized growth,"locus YNL222W, strain SSU72, hits give low values",0.965
same,normalized growth,"locus YNL307C, strain MCK1 (second series), hits give low values",0.788
same,normalized growth,"locus YOL078W, strain AVO1, hits give low values",0.953
same,normalized growth,"locus YOL136C, strain PFK27, hits give low values",0.844
same,normalized growth,"locus YOR061W, strain CKA2, hits give low values",0.839
same,normalized growth,"locus YOR119C, strain RIO1, hits give low values",0.915
same,normalized growth,"locus YOR231W, strain MKK1, hits give low values",0.843
same,normalized growth,"locus YOR329C, strain SCD5, hits give low values",0.959
same,normalized growth,"locus YPL031C, strain PHO85, hits give low values",0.794
same,normalized growth,"locus YPL153C, strain RAD53, hits give low values",0.773
same,normalized growth,"locus YPL204W, strain HRR25, hits give low values",0.795
same,normalized growth,"locus YPL209C, strain IPL1, hits give low values",0.964
same,normalized growth,"locus YPL256C, strain CLN2, hits give low values",0.843 (active)
same,normalized growth,"locus YPR025C, strain CCL1, hits give low values",0.961
same,normalized growth,"locus YPR106W, strain ISR1, hits give low values",0.968
same,normalized growth,"locus YPR111W, strain DBF20, hits give low values",0.965
same,normalized growth,"strain NNK1, hits give low values",0.967
same,normalized growth,"strain TSCII, hits give low values",0.961
